Source: PubChem BioAssay (National Center for Advancing Translational Sciences (NCATS))
SARS PLP yeast: blocks SARS-CoV papain-like protease in a yeast assay. 0.19% of 330,000 active. Potency, µM (series often up to 32.9 µM), most hits filed as activators. S. cerevisiae expressing SARS-CoV PLpro, growth rescue; calls by dose curve; note: nearly all actives have a fitted effect of over 55% in size
AmpC no deterg: blocks E. coli AmpC beta-lactamase in detergent-free assay; AmpC nitrocefin hydrolysis, absorbance 480 nm, 0.0001% Triton; Potency, µM (highest dose often 57.1 µM), usual class: inhibitors; 0.52% of 330,000 active; P00811; note: nearly all actives have a fitted effect of over 20% in size
Target sequence (P00811 whole entry, looked up): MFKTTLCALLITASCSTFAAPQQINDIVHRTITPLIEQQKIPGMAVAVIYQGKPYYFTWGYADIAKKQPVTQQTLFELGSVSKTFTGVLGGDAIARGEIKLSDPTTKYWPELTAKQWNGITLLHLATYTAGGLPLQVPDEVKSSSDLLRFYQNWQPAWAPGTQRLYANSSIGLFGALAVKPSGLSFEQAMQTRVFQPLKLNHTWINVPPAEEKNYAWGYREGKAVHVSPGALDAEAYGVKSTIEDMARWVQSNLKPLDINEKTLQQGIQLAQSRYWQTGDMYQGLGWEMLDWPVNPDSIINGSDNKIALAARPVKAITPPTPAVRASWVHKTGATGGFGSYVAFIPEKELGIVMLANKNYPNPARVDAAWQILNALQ
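AmpC (5.3 nM in the dispensed reagent) in 20 mM phosphate pH 7.0 with 0.01% (detergent screen) or 0.0001% Triton X-100 was preincubated with compounds for 15 min at room temperature. Nitrocefin was then added from an 800 uM solution, and hydrolysis was followed at 480 nm.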
AMA1-RON2 inh: disrupts binding of P. falciparum AMA1 to RON2; AID 720542; AlphaScreen AMA1-biotinylated RON2 peptide binding; Potency, µM (series often up to 58.2 µM), most hits filed as inhibitors; 0.2% of 360,000 active; note: nearly all actives have a fitted effect of over 45% in size
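AMA1 (3D7) with his tag at 25 nM final met compounds first, then biotinylated RON2 peptide at 25 nM; detection used donor plus acceptor beads, 10 µg/mL apiece, read by AlphaScreen after 30 min at room temperature.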
VACV Venus inh: vaccinia inhibition (Venus reporter) | Vaccinia virus Venus reporter expression, fluorescence | Potency, µM (series often up to 36.5 µM), actives largely listed as inhibitors | 0.46% of 330,000 active | AID 720580; calls by dose curve; tested in A549 cells; note: nearly all actives have a fitted effect of over 30% in size
AmpC detergent: blocks E. coli AmpC beta-lactamase in detergent assay; Potency, µM (top dose mostly 114 µM), actives largely listed as inhibitors; 0.041% of 370,000 active; AmpC hydrolysis of nitrocefin, absorbance 480 nm, 0.01% Triton; P00811; note: nearly all actives have a fitted effect of over 25% in size
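AmpC (5.3 nM in the dispensed reagent) in 20 mM phosphate pH 7.0 with 0.01% (detergent screen) or 0.0001% Triton X-100 was preincubated with compounds for 15 min at room temperature. Nitrocefin was then added from an 800 uM solution, and hydrolysis was followed at 480 nm.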
VACV mCherry inh: vaccinia inhibition (mCherry reporter) | AID 720579 | Vaccinia virus mCherry reporter infection, fluorescence | 0.63% of 310,000 active | Potency, µM (doses to about 36.5 µM), usual class: inhibitors; calls by dose curve; tested in A549 cells; note: nearly all actives have a fitted effect of over 35% in size
A number is an active result; n = inactive; u = inconclusive; x = not tested or not shown; ! = a repeat was not active; [ ] = dose if it differs, or a comment. Compounds with a hit are over-represented: about 1.3% of the library has one in this group of screens. Unless noted, calls come from the whole dose curve; as a rule, active = well fitted curve in the direction sought with a large enough effect; inconclusive = small, poorly fitted or top-dose-only effect, or another doubt; inactive = no such curve, though single readings can be large; an effect the other way counts as inactive or inconclusive.

SMILES | SARS PLP yeast | AmpC no deterg | AMA1-RON2 inh | VACV Venus inh | AmpC detergent | VACV mCherry inh
O=C(O)c1cc(O)c2c(c1)[C@H]([C@H]1c3cc(C(=O)O)cc(O)c3C(=O)c3c(O[C@@H]4O[C@H](CO)[C@@H](O)[C@H](O)[C@H]4O)cccc31)c1cccc(O[C@@H]3O[C@H](CO)[C@@H](O)[C@H](O)[C@H]3O)c1C2=O | x | x | x | n | x | n
COc1cc(-c2nnc(NC(=O)CCS(=O)(=O)c3ccccc3)o2)cc(OC)c1OC | n | n | n | 5.6µM | n | 3.5µM
CCOC(=O)c1sc(=S)n(C)c1NC(=O)c1ccc(OC)cc1 | n | n | n | n | n | n
COc1ccc(C(=O)N/N=C/C23CC[C@@H](O)CC2(O)CC[C@@H]2[C@@H]3CCC3(C)C(C4=CC(=O)OC4)CCC23O)cc1 (stereo not given in full) | n | n | n | x | n | x
Cc1cccc(CN2C[C@H](Sc3ccccn3)C[C@H]2C(=O)Nc2ccc3sc(C)nc3c2)c1 | x | x | x | n | x | n
O=C(NCC1CCCCN1)c1cc(OCC(F)(F)F)ccc1OCC(F)(F)F (stereo not given) | n | n | n | 10µM! | n | 35µM!
O=C(COC(=O)c1ccc([N+](=O)[O-])o1)Nc1cccc(S(=O)(=O)N2CCCCC2)c1 | n | n | n | n | n | n
CSc1ccc(/C=C2\C=Cc3cc([N+](=O)[O-])ccc32)cc1 | x | x | x | n | x | n
O=C(NNC(=O)c1cc(-c2ccncc2)nc2ccccc12)c1ccccc1O | n | n | n | u | n | 13µM
Cc1ccc(C(=O)Nc2cccc(-c3nc(CNC(=O)c4ccc5ccccc5n4)c(C)o3)c2)s1 | x | x | x | n | x | n
CSc1nnc(CCNC(=O)/C=C/c2cccc(F)c2)n1-c1ccc(F)cc1 | x | x | x | n | x | n
CN(C)C(CNC(=O)c1cc(-c2ccco2)nc2ccccc12)c1ccccc1 (stereo not given) | 10µM | n | u | n | x | n
CS(=O)(=O)Nc1ccc(C2=NN(C(=O)C3CCCCC3)C(c3cccs3)C2)cc1 (stereo not given) | n | 7.1µM | n | u | n | n
Nc1nc(N2CCCCC2)nc(N(c2ccccc2)c2ccccc2)n1 | n | 0.63µM | n | n | u | n
COc1ccc(C(=O)NC(NC(=S)Nc2ccc(S(N)(=O)=O)cc2)C(Cl)(Cl)Cl)cc1 (stereo not given) | n | 8.91µM | n | n | n | n
CCOc1ccc(S(=O)(=O)N(CC(=O)N/N=C/c2ccc(-c3ccc([N+](=O)[O-])cc3)o2)c2ccccc2)cc1 | n | 13µM | n | u | n | x
CC(C)Cc1nc2cc(NS(=O)(=O)N(C)C)cc(C(=O)N3CC4(C)CC3CC(C)(C)C4)c2n1C (stereo not given) | x | x | x | n | x | n
Cc1cc(O)c(C(=O)/C=C/c2cccc([N+](=O)[O-])c2)c(=O)o1 | n | 14µM | n | n | n | n
COc1ccc2cc3c(N)c(C(=O)NCc4ccco4)sc3nc2c1 | n | 0.32µM | n | x | n | x
COc1ccc(-n2c(CNC(=O)c3cccc(OC)c3OC)nnc2SC)cc1 | x | x | x | n | x | n
COc1ccc(C(=O)Nc2ccc3c(c2)C(=O)c2ccccc2C3=O)cc1OC | n | n | n | n | u | n
COc1ccc(/C=C/C(=O)NCC2Cc3cc(Cl)cc(-c4ncccn4)c3O2)cc1 (stereo not given) | x | x | x | n | x | n
COc1cc2c(NC3CCN(C)CC3)nc(N3CCCCC3)nc2cc1OCCOCCN1CCCC1 | x | x | x | 10µM | x | u
Cc1nc(N)nc(N)c1/C=C/C(C)(C)c1ccc(Cl)cc1 | n | n | n | 3.5µM | n | u
CCCCOC(=O)c1[nH]c2c(c1C)C(=O)CC(c1cc(OC)c(OC)c(OC)c1)C2 (stereo not given) | n | 31.6µM | n | n | u | u
SMILES | SARS PLP yeast | AmpC no deterg | AMA1-RON2 inh | VACV Venus inh | AmpC detergent | VACV mCherry inh
COc1cccc(NC(=O)c2cccc(C(=O)Nc3cccc(OC)c3)n2)c1 | n | n | n | n | n | n
CCc1cc(C(=O)NCc2c(C)ncc3c2CCN(C(=O)C2=CCCC2)C3)no1 | x | x | x | n | x | n
Cc1cc(C2=NNC(=NC3CC3)SC2)c(C)n1Cc1ccco1 | 10µM | n | n | n | n | n
COc1ccc(-c2cccc3c2OC(CNC(=O)c2ccc4c(c2)OCO4)C3)nn1 (stereo not given) | x | x | x | n | x | n
O=C(NN=Cc1cccc(O)c1O)c1ccccc1 | x | x | n | u | x | 10µM
c1csc(-c2nc(N3CCN(Cc4ccc5c(c4)OCCO5)CC3)c3ccccc3n2)c1 | x | x | x | n | x | n
COc1ccc(Nc2nc(-c3sc(N)nc3C)cs2)cc1 | n | n | n | x | n | x
Cc1ccccc1NC(=O)c1cc2ccccn2n1 | n | n | n | x | n | x
Cc1cc(O)cc2c1C1CCC3(C)C(=O)CCC3C1C=C2 (stereo not given) | x | x | n | u | x | 1.8µM
CCOC(=O)c1c(/N=C/c2ccc(O)cc2O)sc2c1CCC2 | n | 10µM | x | x | n | x
